Sampled rows, rich in hits. Any-hit rate of the full collection: about 2.6%.
ATXN2 expr inh: Primary qHTS for Inhibitors of ATXN expression | HEK-293 ATXN2-luciferase reporter, luminescence, 24 h | Potency, µM (series often up to 57 µM), usual class: inhibitors | 360,000 tested, 0.72% active | AID 1745845, 2022; also: nearly all actives have a fitted effect of over 55% in size
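qHTS (up to 57 uM final) was run with 24 h compound exposure of reporter cells at 37 °C. Each well was multiplexed: SteadyGlo luminescence measured ATXN2-luciferase expression after a fluorogenic Gly-Phe-AFC viability readout (25 uM final).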
HepG2 viability: qHTS for Inhibitors of TGF-b: Cytotox Counterscreen; HepG2 CAGA-GFP viability, ATP luminescence, 18 h; Potency, µM (titrated, usually from 46.1 µM), usual class: cytotoxic; 410,000 tested, 0.76% active; AID 588856, 2011
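CellTiter-Glo luminescence gave cytotoxicity after 18 hours at 37 degrees C. The cells were HepG2 CAGA-GFP in 1% FBS DMEM, stimulated with 500 pg/mL TGF-beta after compound addition. %Activity was normalised to no-cell wells (complete cell-killing) and DMSO (no toxicity), and curves were fitted and classified.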
S2 tox: Viability Counterscreen for Primary qHTS for Inhibitors of ATXN expression. S2 cells (HEK-293 line with an ATXN2-luciferase reporter) viability, CellTiter-Fluor protease fluorescence, 24 h. Potency, µM (doses to about 56.7 µM), hits mostly cytotoxic. 400,000 tested, 0.49% active. AID 651635, 2014; also: nearly all actives have a fitted effect of over 40% in size
TGFb inhibitor: qHTS for Inhibitors of TGF-b. HepG2 CAGA-GFP TGF-b/SMAD3 reporter, GFP fluorescence, 18 h; TGF-beta stimulated, 500 pg/mL final. Potency, µM (titrated, usually from 46.1 µM), usual class: inhibitors. 410,000 tested, 1.2% active; also: nearly all actives have a fitted effect of over 65% in size
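First, reporter cells (HEPG2 CAGA-GFP) rested 2 h at 37 degrees C. Next, compounds were pinned in and TGF-beta added to 500 pg/mL final. After 18 h, GFP was imaged per cell and summed per well.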
Giardia killer: Small Molecules that selectively kill Giardia lamblia: qHTS. activity change, % at 7.66 µM, hits read low. AID 540267, 2011. 340,000 tested, 0.15% active. Giardia lamblia trophozoite viability; in the data active = activity change below about -80%; inconclusive = between about -30% and that limit;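 also: parasites exposed to compound for two days anaerobically before the ATP read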
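Compounds were tested on trophozoites seeded at 100 cells/well and held 48 hrs at 37 deg C anaerobically. An ATP-based luminescent kit measured the remaining live cells.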
uPA generation: qHTS for Inhibitors of Cell Surface uPA Generation; cell surface uPA generation assay, qHTS; Potency, µM (titrated, usually from 38.3 µM), usual class: inhibitors; 330,000 tested, 0.31% active; AID 540303, 2011; active = well fitted inhibition curve with a large enough effect; inconclusive = small, poorly fitted or top-dose-only effect; inactive = no such curve, though single readings can be large or run the other way; tested in mouse RAW 264.7 cells; also: nearly all actives have a fitted effect of over 55% in size
Hits are given with their value; – = inactive; ? = inconclusive; · = no result shown; ! = not active in a repeat. Unless noted, calls follow the shape of the dose curve; as a rule, active = well fitted curve in the direction sought with a large enough effect; inconclusive = small, poorly fitted or top-dose-only effect, or another doubt; inactive = no such curve, though single readings can be large; an effect the other way counts as inactive or inconclusive.

SMILES	ATXN2 expr inh	HepG2 viability	S2 tox	TGFb inhibitor	Giardia killer	uPA generation
COc1cc(NC(=O)c2ccc([N+](=O)[O-])o2)ccc1NC(=O)c1ccco1	·	–	–	1.1µM	-96	?
O=C(N/N=C/c1ccccn1)c1cc(-c2ccccc2)nc2ccccc12	·	–	?	10µM	–	?
O=S(=O)(NCCNCC=Cc1ccc(Br)cc1)c1cccc2cnccc12	?	–	·	?	·	·
Cc1c(C(=O)NCc2ccccc2Cl)sc2ncnc(NCC3CCCO3)c12 (stereo not drawn)	·	·	–	·	·	·
CNC(=O)N(O)C1N(/N=C/c2ccc(N(C)C)cc2)C(=S)SC1(C)C (stereo not drawn)	–	–	–	–	–	–
CC[n+]1cccc(Br)c1	·	–	·	–	·	·
O=C(NC(c1cccnc1)C(F)(F)F)c1cc(COc2ccc3c(c2)CCCC3)on1 (stereo not drawn)	–	–	?	11.2µM	–	?
CCOCCCNC(=O)/C(C#N)=C/c1ccc([N+](=O)[O-])o1	?	–	19µM	–	–	–
O=C(O)CSCC(=O)Nc1cc(C(F)(F)F)ccc1Cl	–	–	–	–	–	–
CCN1CCN(CCCNC(=O)c2ccc(/C=C3/Sc4ccccc4N(Cc4ccccc4F)C3=O)cc2)CC1	?	11.2µM	–	?	–	–
O=C(N/N=C\c1ccc(Cl)s1)C1COc2ccccc2O1 (stereo not drawn)	–	–	–	–	–	?
CN(C)c1ccc(/C=C/c2c(Cl)cnc3ccccc23)cc1	·	–	·	–	·	·
CC1=NC(=O)C(N=Nc2cccc(C(=O)O)c2)N1c1ccccc1 (stereo not drawn)	8.9µM	–	?	–	–	·
O=C(CCl)NC(Cc1ccccc1)C(=O)OCC(=O)c1ccc(-c2ccccc2)cc1 (stereo not drawn)	–	–	15µM	?	–	–
Oc1ccc(-c2nc(-c3ccccc3)c(-c3ccc(Br)cc3)[nH]2)cc1	?	–	?	?	·	·
CO[C@H]1C=CO[C@@]2(C)Oc3c(C)c(O)c4c(O)c(c5c(c4c3C2=O)NC2(CCN(CC(C)C)CC2)N=5)=NC(=O)C(C)=CC=C[C@H](C)[C@H](O)[C@@H](C)[C@@H](O)[C@@H](C)[C@H](OC(C)=O)[C@H]1C	–	·	·	·	·	·
CC12CCC(/C(=N/O)C1=O)C2(C)C (stereo not drawn)	·	–	·	–	–	·
CCc1ccc(/C=C2\SC(=S)N(CCCC(=O)NCCCN3CCOCC3)C2=O)cc1	·	–	10µM	–	·	·
COc1cc(/C=C2/CCCC(C(=O)C(F)(F)F)=C2O)ccc1O	–	–	–	–	–	–
Cc1cc(C)c2c(C)nn(C3CCCCC3)c2n1	–	–	–	–	–	·
COc1ccc(OCc2n(CC(=O)OC3CC(C)CCC3C(C)C)c3ccccc3[n+]2C)cc1 (stereo not drawn)	?	14µM	?	?	–	?
CC(C)c1ccc(C(CC(=O)c2ccc(Cl)cc2)C(=O)O)cc1 (stereo not drawn)	–	–	?	–	–	–
CN(C)CCC=C1c2ccccc2COc2ccc(CC(=O)O)cc21	–	·	·	·	·	·
Cc1c(C(=O)NC(C)(C)C)sc2ncnc(NCCN(C)C)c12	·	·	–	·	·	·
O=C(NN(C(=O)c1ccccc1)c1cccs1)c1ccccc1	–	–	?	–	–	–
SMILES	ATXN2 expr inh	HepG2 viability	S2 tox	TGFb inhibitor	Giardia killer	uPA generation
CCOc1ccc2nc(N(CCCN(C)C)C(=O)c3ccc4c(c3)CCCC4)sc2c1	?	17.8µM	–	?	–	?
CN(C)CCCN(C(=O)c1ccc(S(=O)(=O)N(C)Cc2ccccc2)cc1)c1nc2cc3c(cc2s1)OCO3	?	–	?	?	–	–
O=S(=O)(Nc1cc(F)ccc1F)c1ccc2[nH]c3c(c2c1)CCCCC3	?	11.2µM	?	?	·	·
CC1(Cc2ccc(F)cc2)C(=O)Nc2c(Cl)ccc(Cl)c21 (stereo not drawn)	–	–	–	–	·	·
Cc1cccc(C(=O)N2CCCC(Nc3ccc(C)c(C)c3)C2)n1 (stereo not drawn)	–	–	–	–	–	–
CCCCC(=O)NC(=S)Nc1cccc(Cl)c1N1CCCCC1	–	–	–	?	–	–
Cc1ccc(C(NC(=O)C2CCN(Cc3ccc(Oc4ccccc4)cc3)CC2)c2ccccn2)cc1 (stereo not drawn)	?	11µM	?	?	·	·
CCN1CCN(C(=O)c2ccc(-c3nc4ccccc4s3)s2)CC1	·	–	?	–	–	?
CCc1ccc(/C=C2/SC(=S)N(CCC(=O)NCCCN3CCOCC3)C2=O)cc1	–	–	?	–	–	–
CCCCCN1C(C(=O)c2ccccc2)=C(NC(=O)c2ccc(C)cc2)c2ccccc2S1(=O)=O	–	–	–	?	·	·
CCC/C=C/c1ccc(CN2C(C(C)C)C(=O)N(Cc3cn(Cc4ccco4)nn3)CCS2(=O)=O)cc1 (stereo not drawn)	?	–	?	11.2µM	·	·
Nc1c(C(=O)Nc2ccccc2)c2nc3ccccc3nc2n1CCCN1CCOCC1	?	14µM	–	?	–	–
CC(C)C(NS(C)(=O)=O)c1nnc2n1CCN(Cc1ccc(C#CC(C)(C)O)cc1)CC2 (stereo not drawn)	·	·	–	·	·	·
CC(C)(C)C1CCC(CC2=C(O)c3ccccc3C(=O)C2=O)CC1 (stereo not drawn)	?	·	–	·	·	·
COc1ccc(C(=O)NCCc2c[nH]c3ccccc23)cc1[N+](=O)[O-]	–	–	–	–	–	–
CCOc1cccc(-c2cnc3cccnn23)c1	–	–	–	–	·	·
O=c1ccn([C@@H]2O[C@H](CO)[C@H](O)[C@@H]2F)c(=O)[nH]1	–	·	·	·	·	·
COc1cc(/C=N/O)cc(Br)c1OCc1ccc(Cl)cc1	?	12.6µM	–	?	–	–
O=C(c1ccc([N+](=O)[O-])o1)N1CCN(c2nc3ccc(F)cc3s2)CC1	–	–	–	–	-89	–
Cc1ccc(NC(=O)c2c(C)oc3ccc(O)c(CN(C)Cc4ccccc4)c23)c(C)c1	·	–	·	·	·	·
CN1CCN(C(=O)CCN2C(=O)/C(=C\c3ccc(F)cc3)SC2=S)CC1	?	–	·	?	–	–
CCN1C(=NCc2cccc(Cl)c2)N[C@@H](c2cccc(C(F)(F)F)c2)C(C(=O)OC)=C1C	·	–	·	14.1µM	·	·
CCOC(=O)c1c(-c2ccco2)csc1N	–	–	–	–	–	–
C=C(C)COc1ccc(-c2[nH]ncc2Oc2ccccc2OC)c(O)c1	–	–	?	?	–	–
COC(=O)C1=C(C)N(Cc2ccccc2)C(=NCCc2c[nH]c3ccccc23)N[C@H]1c1ccccc1	?	10µM	?	?	–	?
O=C(NNC1=NS(=O)(=O)c2ccccc21)c1ccc([N+](=O)[O-])cc1	?	–	–	–	?	–
CCOC(=O)c1ccc(NC(=O)CN2c3ccccc3S(=O)(=O)c3ccccc32)cc1	?	–	?	11.2µM	·	·
Cc1cccnc1C(NC(=O)C1CCN(CCCc2ccccc2)CC1)c1ccc(Cl)cc1 (stereo not drawn)	?	11.2µM	?	?	·	·
S=c1[nH]nc(-c2cccs2)n1/N=C/c1cn(-c2ccccc2)nc1-c1cccs1	–	–	–	17.8µM	–	–
